Reference: PubChem BioAssay

Test: binders of probe aFSTL3 on microarray, primary screen, stem cell growth factor project, biochemical, small-molecule microarray, fluorescence 635/667 (AID 1064);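 further: measures binding of the biotinylated anti-FSTL3 antibody to printed compounds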
Conditions: higher = more signal

| Compound | composite z-score |
| --- | --- |
| COCCOC(=O)N1C(=O)[C@@]2(c3cc(C#CCNC(N)=O)ccc31)[C@H](C(=O)NC[C@H](O)c1ccccc1)[C@H]1C(=O)O[C@H](c3ccccc3)[C@H](c3ccccc3)N1[C@@H]2c1ccc(OCCO)cc1 | 0.102 |
| COC(=O)[C@@]1(Cc2ccc(F)cc2)[C@H]2c3cc(C(=O)N(C)C)n(CCn4cc([N+](=O)[O-])nc4C)c3C[C@H]2CN1C(=O)c1ccccc1 | 0.729 |
| CN(C)CCCCNC(=O)[C@H]1C[C@H]2C(=O)N[C@@H](Cc3ccccc3)C(=O)N2[C@H]1c1cccc(OCCO)c1 | 0.863 |
| CCCCN1CC=CC23O[C@@H]4/C=C\CCC(C)OC(=O)C4[C@H]2C(=O)N(C(C)CO)[C@@H]3C1=O (stereo not given in full) | -0.126 |
| CCCCC(=C=CC[C@@H](O)c1cccc(OCCO)c1)CCO | -0.219 |
| CN1C=C(C(=O)OCCS(C)(=O)=O)C(C(=O)OCCS(C)(=O)=O)=CC(CCCO)=CC1c1ccc(CN2CCCC2)cc1 (stereo not given) | 0.316 |
| C#CCN(C/C=C/c1ccccc1)[C@H](CO[Si](C)(C)C(C)(C)C)c1ccccc1 | -0.0528 |
| O=C1O[C@H](c2ccccc2)[C@H](c2ccccc2)N2[C@H]1[C@@H](C(=O)N1CCN(c3ncccn3)CC1)[C@]1(C(=O)Nc3ccccc31)[C@H]2c1ccc(O)cc1 | 0.258 |
| [N-]=[N+]=NCc1ccccc1[C@@H]1OC(c2ccc(OCCCO)cc2)=N[C@]1(Cc1ccccc1)C(=O)NCc1ccccc1 | -0.158 |
| C=CCOC(=O)[C@H]1[C@@H]2C(=O)O[C@@H](c3ccccc3)[C@@H](c3ccccc3)N2[C@@H](c2ccc(OCCOC(=O)[C@@H]3C[C@@H]4C(=O)N[C@@H](CC(C)C)C(=O)N4[C@@H]3c3ccc(O)cc3)cc2)[C@]12C(=O)Nc1ccc(I)cc12 | -0.185 |
| CC(C)CNC(=O)[C@@]1(C)c2ccccc2C(=O)N(Cc2cc(F)cc(C(F)(F)F)c2)[C@H]1c1ccc(CO)cc1 | -0.182 |
| NCCCC[C@@H]1NC(=O)[C@H]2C[C@@H](C(=O)O)[C@@H](c3cccc(OCCO)c3)N2C1=O | 1.34 |
| CC(C)C[C@@H]1NC(=O)[C@H]2C[C@@H](C(=O)NCCCCCNC(=O)CS)[C@@H](c3ccc(O)cc3)N2C1=O | -0.208 |
| CO[C@H]1O[C@H](CO)[C@@H](OC(=O)Nc2ccccc2)[C@@H]2OC(=O)[C@H](Cc3ccccc3)C/C=C/C[C@@H](Cc3ccccc3)C(=O)O[C@@H]12 | 0.146 |
| CC(C)CNC(=O)[C@@H]1c2ccccc2C(=O)N(Cc2ccccc2Cl)[C@H]1c1ccc(CO)cc1 | 0.29 |
| CCc1cccc(NC(=O)O[C@H]2[C@H](OC(=O)Nc3ccc4c(c3)OCO4)[C@H](OC(=O)Nc3ccc4c(c3)OCO4)[C@@H](OC)O[C@@H]2CO)c1 | 0.0053 |
| CCN(CC)c1ccc(N2CC=CC34O[C@@H]5C=CCOC(=O)[C@@H]5[C@H]3C(=O)N(CCCO)[C@@H]4C2=O)cc1 (stereo not given in full) | 0.515 |
| C=C(CCCC)/C(=C/C[C@H](OC(C)=O)c1cccc(OCCO)c1)c1cc(C(=O)OC)ccc1OC | 0.0336 |

| Compound | composite z-score |
| --- | --- |
| C=C(COC)/C(=C/C[C@H](OC(=O)c1ccncc1)c1ccc(OCCO)cc1)c1cc(C(=O)OC)ccc1OC | -0.139 |
| NC(=O)NCC#Cc1ccc2c(c1)[C@]1(C(=O)N2)[C@H](C(=O)Nc2nc3ccccc3s2)[C@H]2C(=O)O[C@H](c3ccccc3)[C@H](c3ccccc3)N2[C@@H]1c1ccc(OCCO)cc1 | 0.155 |
| C=CCNC(=O)[C@H]1[C@@H]2C(=O)O[C@@H](c3ccccc3)[C@@H](c3ccccc3)N2[C@@H](c2ccc(O)cc2)[C@]12C(=O)Nc1ccc(C#CC3=CCCCC3)cc12 | -0.713 |
| C=CCC(OC(C)=O)[C@@H]1[C@@H](N(Cc2cccc3ccccc23)C(=O)c2ccc(-c3ccccc3)cc2)c2cc(OCCCO)ccc2N1C(=O)c1ccc2ccccc2n1 (stereo not given in full) | -0.093 |
| O=C1c2ccccc2[C@](Cc2ccccc2I)(C(=O)O)[C@H](c2ccc(CO)cc2)N1Cc1ccccc1 | 0.877 |
| CC(C)[C@@H](C(=O)O)n1cc(-c2ccccc2)nn1 | 0.272 |
| C/C=C/CN(C(=O)C#Cc1ccccc1)[C@H](CO[Si](C)(C)C(C)(C)C)c1ccccc1 | 0.15 |
| COCCOC(=O)N1C(=O)[C@@]2(c3cc(C#CCCO)ccc31)[C@H](c1ccc(O)cc1)N1[C@H](c3ccccc3)[C@H](c3ccccc3)OC(=O)[C@H]1[C@@H]2C(=O)N1CCc2cc(OC)c(OC)cc2C1 | 0.0104 |
| Cc1ccc(S[C@]2(C(=O)NC3CC3)CC(=O)N(Cc3cc(C(F)(F)F)cc(C(F)(F)F)c3)[C@@H]2c2ccc(CO)cc2I)cc1 | 0.385 |
| C[N+](C)(C)CCCC[C@@H]1NC(=O)[C@H]2C[C@@H](C(=O)NCCCCCNC(=O)CS)[C@@H](c3ccc(O)cc3)N2C1=O | -0.257 |
| CC[C@H](C)C(=O)O[C@H]1CC[C@]2(C)C3=C(CCC2C1(C)C)[C@]1(C)CC[C@H]([C@H](C)CCCC(C)C)[C@@]1(C)CC3 (stereo not given in full) | -0.598 |
| COCCOC(=O)N1C(=O)[C@@]2(c3cc(C#CCC(C(=O)OC)C(=O)OC)ccc31)[C@H](C(=O)N1CCCCCCC1)[C@H]1C(=O)O[C@H](c3ccccc3)[C@H](c3ccccc3)N1[C@@H]2c1ccccc1OCCO | 3.92 |
| C=CCOC(=O)[C@H]1[C@@H]2C(=O)O[C@@H](c3ccccc3)[C@@H](c3ccccc3)N2[C@@H](c2ccc(OCCOC(=O)[C@H]3C[C@H]4C(=O)NCC(=O)N4[C@H]3c3ccc(O)cc3)cc2)[C@]12C(=O)Nc1ccc(I)cc12 | -0.309 |
| CC#CCO[Si](C#CCCCCCC)(C(C)C)C(C)C | 1.3 |
| CC(c1ccccc1)C(O)C1C=CC2C(=O)N(c3ccccc3)C(=O)C2N1Nc1ccc(C#N)cc1 (stereo not given) | -0.177 |
| O=C1c2ccccc2[C@@]2(Cc3ccccc3N(Cc3ccccc3)C2=O)[C@H](c2ccc(CO)cc2)N1Cc1ccccc1 | 0.55 |
| CC(C)CNC(=O)[C@@H]1c2ccccc2C(=O)N(CC23CC4CC(CC(C4)C2)C3)[C@H]1c1ccc(CO)cc1 | -0.146 |
